Out of some 190,000 compounds screened, about 1,300 (0.68%) were called active. This is one part of a sample in which actives are shown more often than they occur. Cut-off read from the data, not from the text of the source: active = inhibition above about 50%; inactive = the rest.

The target of the test is Mannose-6-phosphate isomerase (Homo sapiens) (UniProt P34949). The test can be described thus: MPI inhibition at elevated mannose 6-phosphate – biochemical, fluorescence intensity, high mannose 6-phosphate, primary screen (AID 1220). Particulars: recombinant PMI enzyme, coupled fluorescence intensity; at 20 µM; stronger effect = higher value.
Mannose-6-phosphate isomerase (Homo sapiens), sequence (P34949 whole entry, looked up): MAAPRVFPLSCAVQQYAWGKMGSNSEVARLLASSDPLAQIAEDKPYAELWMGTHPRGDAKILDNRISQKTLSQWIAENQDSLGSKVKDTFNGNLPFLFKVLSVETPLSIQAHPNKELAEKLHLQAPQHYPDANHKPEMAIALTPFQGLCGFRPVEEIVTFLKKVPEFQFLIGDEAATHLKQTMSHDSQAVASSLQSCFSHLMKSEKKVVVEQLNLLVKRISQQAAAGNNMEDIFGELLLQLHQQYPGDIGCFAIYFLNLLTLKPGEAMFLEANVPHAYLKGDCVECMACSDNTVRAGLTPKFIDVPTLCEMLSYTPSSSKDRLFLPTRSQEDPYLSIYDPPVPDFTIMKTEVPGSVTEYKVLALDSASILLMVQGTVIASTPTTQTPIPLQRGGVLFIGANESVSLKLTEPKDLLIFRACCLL
On to `Cc1cc2nn(-c3cccc4ccccc34)nc2cc1NC(=O)c1cccs1`, for which the inhibition (usually the relative decrease from the control value, in per cent) was 15.2% (inactive).
Consider `Cc1ccc(NCCC(=O)c2cccs2)cc1Cl`, for which the inhibition was 18.9% (inactive).
In the case of `COc1ccc(NC(=O)Cn2nc3n(c2=S)CCC3)cc1`, the inhibition was 2.7% (inactive).
`Cc1[nH]c2ccccc2c1CCNC(=O)c1c(N)no[n+]1[O-]`: the inhibition is 15.2% (inactive).
Consider `NC(=O)Cc1c[nH]c2cccc(O)c12`, for which the inhibition was 44.8% (inactive).
On to `O=c1ccnc(NCCc2ccccc2)[nH]1`, for which the inhibition was -1.8% (inactive).
For `Cc1cc2cc(NC(=O)c3ccco3)ccc2[nH]1` the value was 10.8% (inactive).
`CC(=O)Oc1cc2oc(=O)cc(C)c2cc1OC(C)=O`: the inhibition was 55.7% (active).
Regarding `CCn1c2ccccc2c2cc(NC(=S)N3CCOCC3)ccc21`, the inhibition was 3% (inactive).
On to `O=C(COC(=O)c1ccncc1)Nc1cc(Cl)c(Cl)cc1Cl`, for which the inhibition is 3.3% (inactive).
For `COc1ccccc1CNC(=O)Nc1cccs1`, the inhibition is -15.1% (inactive).
Turning to `CC[C@H](C)C(C(=O)N1CCN(C(=O)OC(C)(C)C)CC1)n1cc(C(Cc2ccc(O)cc2)NC(=O)OC(C)(C)C)nn1` (some centres undefined), the inhibition is 6.3% (inactive).
The same measure for `CC(C)Oc1ccc(C(CC(=O)O)n2cnnn2)cc1` (centres undefined): 2% (inactive); for `O=C(N/N=C/c1c[nH]c2ccccc12)c1cc(-c2ccccc2)n[nH]1`: -2.4% (inactive); for `COc1cc(C(=O)O/N=C2/C=C(C)C(=O)C=C2C)cc(OC)c1OC`: 53.5% (active).
On to `N#CC1=C(N)N(c2ccccc2)C2=C(C(=O)CCC2)C1c1ccsc1` (centres undefined), for which the inhibition is 27.6% (inactive).
In the case of `O=[N+]([O-])c1cc(Cl)c(O)c2ncccc12`, the inhibition is 32.5% (inactive).
Regarding `CC(=O)NC1(C2CCCCC2=O)CCCCC1` (centres undefined), the inhibition was 4.2% (inactive).
As to `CCCCOc1ccc(Br)cc1CSC(=N)N`, the inhibition is -4.3% (inactive).
`COc1cc(Cl)c(C)cc1NC(=O)CSc1nnc(CCC(=O)O)c(=O)[nH]1`: the inhibition is 6.6% (inactive).
As to `O=C(COc1cccnc1[N+](=O)[O-])NCc1cccs1`, the inhibition was 3% (inactive).
On to `Cc1cc(C)c(S(=O)(=O)Nc2cccc3nsnc23)c(C)c1`, for which the inhibition is 19.4% (inactive).
As to `O=C(O)c1cc(-c2ccccc2)n(-c2ccc(Cl)cc2)n1`, the inhibition was -7.9% (inactive).
Regarding `Cc1ccc(-c2nc(SCC(=O)Nc3cc(S(=O)(=O)N4CCCCC4)ccc3Cl)n[nH]2)cc1`, the inhibition is 10.9% (inactive).
On to `Cc1cc(C)n(C(=O)CCCCCC(=O)n2nc(C)cc2C)n1`, for which the inhibition is -6.2% (inactive).
On to `CN(C=[N+](C)C)c1cccc2c1C(=O)c1ccccc1C2=O`, for which the inhibition was 39.3% (inactive).
The same measure for `CC(C)(C)c1ccc(O)c(N=Cc2cc(Br)ccc2O)c1`: 39.3% (inactive); for `COc1nc(Nc2cccc([N+](=O)[O-])c2)nc(OC)n1`: 11.7% (inactive).
For `Cc1cc(/C=C(\C#N)C(=O)NC2CCCCCC2)c(C)[nH]1`, the inhibition was 1.5% (inactive).
`COc1ccc(C(=O)OC2CCN(c3ncc(C(F)(F)F)cc3Cl)CC2)cc1`: the inhibition was 54.2% (active).
As for `N#CC1=C2SCN(Cc3ccco3)CN2C(=O)CC1c1c(F)cccc1Cl` (centres undefined), the inhibition is -26.5% (inactive).
With `CCN(CC)c1ccc(/C=N/NS(=O)(=O)c2cccc([N+](=O)[O-])c2)cc1`, the inhibition was -83.2% (inactive).
Consider `O=c1[nH]c2ccccc2n2c(-c3ccncc3)nnc12`, for which the inhibition is 0.5% (inactive).
As for `O=C1c2ccccc2-n2c1nc1ccccc1c2=O`, the inhibition is 50.7% (active).
In the case of `CN(C)S(=O)(=O)c1cccc(-c2cn3ccccc3n2)c1`, the inhibition was -10.7% (inactive).
The same measure for `CCOC(=O)N1CCN(C(=O)Nc2ccc3nccnc3c2)CC1`: 55.1% (active); for `CN(c1ccc(OCC(=O)OCC(=O)NC2CCCC2)cc1)S(=O)(=O)c1ccc2ccccc2c1`: 23.5% (inactive); for `CCN1C(=O)C(CC(=O)Nc2ccccc2)S/C1=N\c1ccccn1` (centres undefined): -2.2% (inactive).
For `CC(On1c(-c2ccccc2)nc2ccc(Cl)cc21)C(=O)O` (centres undefined), the inhibition is -10.3% (inactive).
As for `CC(C)N1CCN(Cc2ccsc2)CC1CCO` (centres undefined), the inhibition was 5.4% (inactive).
Regarding `NS(=O)(=O)c1ccc(CCNC(=O)c2ccc(S(=O)(=O)N3CCCCC3)cc2)cc1`, the inhibition was -2.8% (inactive).
Regarding `Cc1cc(N/N=C/c2ccccc2O)nc(-c2ccccc2O)n1`, the inhibition is 48.2% (inactive).
As for `CCc1ccc(OCC(=O)N(C)CCC#N)c(Br)c1`, the inhibition is 3.1% (inactive).
As to `O=C(O)c1cccc(NC2=C(Cl)C(=O)c3ccccc3C2=O)c1`, the inhibition is 39.9% (inactive).
Take `CC1(C)CC(=O)C(C=Nc2ccc3c(c2)OCO3)=C(O)C1`: the inhibition is 14.2% (inactive).
For `CCCCn1c(NCc2ccccc2NS(=O)(=O)c2ccc(C)cc2)nc2ccccc21` the value was 15.2% (inactive); for `O=C(CN1CCN(c2ccc(O)cc2)CC1)Nc1ccc2c(c1)OCCO2`, 62.8% (active).
As to `O=C(Cn1c2c(sc1=O)C1c3ccccc3OCC1CS2)Nc1ccc(Cl)cc1` (centres undefined), the inhibition is 8.7% (inactive).
The same measure for `N#Cc1c(N2CCCCC2)nc(N)c2c(N)nc3c(c12)CC(CCl)O3` (centres undefined): 47.3% (inactive); for `CC(Sc1cccc[n+]1[O-])C(=O)Nc1ccc(Oc2ccccc2)cc1` (centres undefined): 0% (inactive); for `O=C1/C(=C\c2ccco2)SC(=S)N1c1ccccc1`: 51.3% (active).
Regarding `CN(C)CCNC(=O)C1CC(=O)N(c2ccc(F)c(Cl)c2)C1` (centres undefined), the inhibition was -1.8% (inactive).
Take `CN(Cc1ccc(F)cc1)C(=O)CCc1nnc(-c2ccccc2)o1`: the inhibition is -0.8% (inactive).
On to `N#Cc1nc(-c2ccc(Cl)cc2)oc1N1CCCCC1`, for which the inhibition is -8.5% (inactive).
With `Cc1ccc(C)c(C(=O)COc2ccc(C)nc2[N+](=O)[O-])c1`, the inhibition is 18.4% (inactive).
On to `O=C(Nc1ccc([N+](=O)[O-])cc1)Nc1ccc(N2CCOCC2)c2nonc12`, for which the inhibition is 57.9% (active).
The same measure for `NC(=O)c1c(NC(=O)c2cc3ccccc3o2)sc2c1CCC2`: 2.2% (inactive).
For `Nc1nc2n(n1)C(=O)CC(c1ccccc1[N+](=O)[O-])N2` (centres undefined) the value was 9.2% (inactive).
Turning to `CCCCc1c(C)nc2ccccc2c1SCCC#N`, the inhibition was -31.5% (inactive).

The values above are taken from PubChem BioAssay AID1220 (Sanford-Burnham Center for Chemical Genomics, 2008).
